This note sets out measurements from PubChem BioAssay (NCI).

Among the test systems are MOLT-4 leukemia; SR leukemia; RPMI-8226 leukemia; OVCAR-8 ovarian; OVCAR-5 ovarian; SK-OV-3 ovarian; IGROV1 ovarian; OVCAR-3 ovarian; HS 578T breast; T-47D breast; BT-549 breast; MDA-MB-435 melanoma; SW-620 colon; MCF7 breast; HCT-116 colon; HCC-2998 colon; KM12 colon; OVCAR-4 ovarian; NCI/ADR-RES ovarian.
Holding throughout (assay): NCI-60 one-dose screen, 48 h (100 = growth as untreated, 0 = no growth, -100 = all killed)
Common to all, as to conditions: 10 µM unless noted

The structures appear in SMILES notation. Compounds without any hit were thinned out: in the full panel of roughly 83,000, 20% have a hit.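 48-hour exposure, single concentration, 96-well plates; percent growth endpoint where 0 means no net growth. Active: below 10.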 Unmarked numbers belong to inactive results. Active and inactive are the calls of the source.

Turning to `CC(=O)c1cccc(S(=O)(=O)F)c1`, the growth in the experiment on MOLT-4 leukemia is 112%; in the experiment on SR leukemia it was 76.1%; in the experiment with RPMI-8226 leukemia it was 101%; with OVCAR-8 ovarian, 106%; in the experiment on OVCAR-5 ovarian, 90.5%; with SK-OV-3 ovarian, 109%. In addition, the growth was 103% in the experiment with IGROV1 ovarian; 117% with OVCAR-3 ovarian; 96.4% in the experiment on HS 578T breast; 110% in the experiment on T-47D breast; 88.8% with BT-549 breast; 97.8% with MDA-MB-435 melanoma. In addition, the growth in the experiment with SW-620 colon is 105%; in the experiment on MCF7 breast, 96.8%; in the experiment on HCT-116 colon it was 92.1%; in the experiment on HCC-2998 colon, 95.2%; in the experiment with KM12 colon it was 105%.

For the compound `CC1=C2[C@H]3OC(=O)[C@@H](C)[C@@H]3CC[C@@]2(C)C=CC1=O`, the growth in the experiment on MOLT-4 leukemia is 104%; in the experiment on SR leukemia, 114%; in the experiment on RPMI-8226 leukemia, 91%; in the experiment with OVCAR-8 ovarian, 116%; with OVCAR-5 ovarian it was 90.7%; with OVCAR-4 ovarian, 110%. Further, the growth in the experiment with SK-OV-3 ovarian was 122%; in the experiment with OVCAR-3 ovarian, 129%; with HS 578T breast, 108%; with T-47D breast, 109%; in the experiment with MDA-MB-435 melanoma, 115%; in the experiment on SW-620 colon, 108%. Moreover, the growth in the experiment with MCF7 breast is 103%; in the experiment on HCT-116 colon, 118%; in the experiment with KM12 colon, 105%.

For the compound `CC[C@H](C)[C@H](NC(=O)CN(C)C)C(=O)N(C)[C@H](C[C@@H](OC(C)=O)c1nc(C(=O)NC23CC(C(=O)OC)(C2)C3)cs1)C(C)C`, the growth was 12.3% with MOLT-4 leukemia; 17.8% in the experiment with SR leukemia; 18.8% in the experiment on RPMI-8226 leukemia; 19.1% in the experiment with OVCAR-8 ovarian; 71.9% in the experiment on OVCAR-5 ovarian; 32.6% in the experiment on SK-OV-3 ovarian. Besides, the growth was 33% with IGROV1 ovarian; -47.2% (active) in the experiment with OVCAR-3 ovarian; 31.9% in the experiment with HS 578T breast; 77.8% in the experiment on NCI/ADR-RES ovarian; 50.4% in the experiment on T-47D breast; -38.9% (active) in the experiment with MDA-MB-435 melanoma. Further, the growth in the experiment on SW-620 colon was 30.9%; in the experiment on MCF7 breast, 17.9%; with HCT-116 colon, 4.85% (active); in the experiment on HCC-2998 colon, 20.4%; in the experiment with KM12 colon it was 11.4%.

As for `CCCCOCCOP(=O)(OCCOCCCC)OCCOCCCC`, the growth with MOLT-4 leukemia was 92.3%; in the experiment on SR leukemia, 98.9%; with RPMI-8226 leukemia, 115%; in the experiment on OVCAR-8 ovarian, 107%; with OVCAR-5 ovarian, 105%; in the experiment with SK-OV-3 ovarian, 101%. The growth was 119% with IGROV1 ovarian; 118% in the experiment on OVCAR-3 ovarian; 95.5% in the experiment on HS 578T breast; 99.7% with NCI/ADR-RES ovarian; 96.2% in the experiment with T-47D breast; 114% with BT-549 breast. The growth was 101% with MDA-MB-435 melanoma; 93.3% in the experiment on SW-620 colon; 105% with MCF7 breast; 115% in the experiment with HCT-116 colon; 102% with HCC-2998 colon; 120% in the experiment on KM12 colon.
